Laboratory results: PubChem BioAssay (Tox21)
“And” between values parts separate entries of the source, which are not always exact repeats. Identical values can stand only once. Results filed as inconclusive are left out. A call without a number means that no potency is given here. Where a structure was tested more than once in an assay, its records may differ in their call. The source made the active and inactive calls. The call rests on the fitted dose curve; in most records, active means well fitted activation curve with a large enough effect in the repeat runs; inconclusive means weak or mixed curves; inactive means flat fitted curve, though single readings scatter.

Assay: A CellTox Green Cytotoxicity Assay to monitor cytotoxicity in HepG2 cells - 32 hour (AID 1224883); further: nearly all actives have a fitted effect of over 50% in size
Conditions: CellTox Green fluorescence; series mostly up to 76.8 µM; cytotoxicity increase: at the top concentration
From the text: National Center for Advancing Translational Sciences [NCATS]
NIH Chemical Genomics Center [NCGC]
U.S. Environmental Protection Agency [EPA]
National Institutes of Environmental Health Sciences [NIEHS]
National Toxicology Program [NTP]
Cell-based models are critical for drug discovery. Determining the natural cytotoxic effects resulting from test compounds is an essential research activity. A CellTox Green Cytotoxicity Assay to monitor cytotoxicity in real time of continues cell culture during 40 hours of the compound treatment was used to screen Tox21 10K library compounds in HepG2 cells. CellTox Green Cytotoxicity Assay is a nonlytic, homogeneous, biofluorescent method to measure cytotoxicity in cell culture after experimental manipulation. The assay system uses a proprietary asymmetric cyanine dye that is excluded from viable cells but preferentially stains the dead cell's DNA. […] Viable cells produce no appreciable increases in fluorescence. Therefore, the fluorescence signal produced by the binding interaction with dead cell DNA is proportional to cytotoxicity.
The mixture of HepG2 cell suspension and reagents were dispensed at 600cells/6 ul/well in 1536-well tissue culture treated black solid bottom plates using a Multidrop dispenser. After the assay plates were incubated at a 37 C/5% CO2 incubator for 5 hours, 23 nL of compounds dissolved in DMSO, positive and negative controls was transferred to the assay plate by a pintool work station. The plates were incubated at 37 C for 40 hours. The fluorescence intensity were measured at 0h, 8h, 16h, 24h, 32h and 40h time points using ViewLux plate reader during compound treatment.
Potency means the concentration at half of the fitted maximal effect.

Row | SMILES | Potency | cytotoxicity increase
1 | COc1ccc2nc(N)sc2c1 | inactive | –
2 | CNC[C@H](O)c1ccc(O)c(O)c1 | inactive | –
3 | Cc1ccc(C(C)(C)C)cc1 | inactive | –
4 | Oc1c(Cl)ccc(Cl)c1Cl | inactive | –
5 | OC[C@@H](O)[C@@H](O[C@@H]1O[C@H](CO)[C@H](O)[C@H](O)[C@H]1O)[C@H](O)[C@@H](O)CO | inactive | –
6 | Nc1ccc(O)c(N)c1 | inactive | –
7 | CCCOCCO | inactive | –
8 | CCCCCC=O | – | 0.877% (inactive)
9 | Cc1ccc([N+](=O)[O-])c(C)c1 | 17.4 µM (active) and inactive | –
10 | c1ccc2c(c1)ccc1cc3c(ccc4ccccc43)cc12 | – | 15.6% [at 35.3 µM] (inactive)
11 | CC(=O)Oc1c(C)c(C)c2c(c1C)CC[C@@](C)(CCC[C@H](C)CCC[C@H](C)CCCC(C)C)O2 | inactive | –
12 | Nc1ccc2c(c1)C(=O)c1ccccc1C2=O | inactive | –
13 | C[C@]12C=CC(=O)C=C1CC[C@H]1[C@@H]3C[C@@H](O)[C@](O)(C(=O)CO)[C@@]3(C)C[C@H](O)[C@@]12F | inactive | –
14 | Cc1ccc(/C(=C\CN2CCCC2)c2ccccn2)cc1 | inactive | –
15 | C=CC(C)(O)CCC=C(C)C (stereo not given) | inactive | –
16 | ClC/C=C/CCl | inactive | –
17 | CCCCCCOCCOCCO | inactive | –
18 | Cc1ccc(C(C)(C)C)c(O)c1 | 38.9 µM (active) | –
19 | O=C(O)CCCCCCCCCCCC(=O)O | – | -5.74% (inactive)
20 | CCCCCCCCCCCCCO | inactive | –

Row | SMILES | Potency | cytotoxicity increase
21 | C=CN1CCCC1=O | inactive | –
22 | c1ccc2cc3ccccc3cc2c1 | inactive | –
23 | C=CCOC(=O)C(=C)C | inactive | –
24 | CCCCCCCC/C=C\CCCCCCCC(=O)O | inactive | –
25 | CC(=O)Oc1ccc(C(c2ccc(OC(C)=O)cc2)c2ccccn2)cc1 | inactive | –
26 | CC1=CC(C)(C)Nc2ccccc21 | inactive | –
27 | CC/C=C\C/C=C\C/C=C\CCCCCCCC(=O)O | inactive | –
28 | CC(C)(C)c1cccc(C(C)(C)C)c1O | – | 0.125% (inactive)
29 | O=C(O)c1ccc(O)cc1 | inactive | –
30 | C=C[C@H]1CN2CC[C@H]1C[C@H]2[C@H](O)c1ccnc2ccc(OC)cc12 | 54.9 µM (active) and inactive | –
31 | [O-]/[N+](=N\O)c1ccccc1 | inactive | –
32 | C1CN(SSN2CCOCC2)CCO1 | – | -3.3% (inactive)
33 | CC(=O)[C@H]1CC[C@H]2[C@@H]3CC=C4C[C@@H](O)CC[C@]4(C)[C@H]3CC[C@]12C | inactive | –
34 | CCO[Si](CCCNC(N)=O)(OCC)OCC | inactive | –
35 | Nc1cc([N+](=O)[O-])ccc1C(=O)O | inactive | –
36 | CN(Cc1cnc2nc(N)nc(N)c2n1)c1ccc(C(=O)N[C@@H](CCC(=O)O)C(=O)O)cc1 | inactive | –
37 | C1COCCN1 | inactive | –
38 | O=[Se](O)O | 24.6 µM (active) | 9.15% [at 15.8 µM] (inactive)
39 | COc1cc([C@H]2Oc3cc([C@H]4Oc5cc(O)cc(O)c5C(=O)[C@@H]4O)ccc3O[C@@H]2CO)ccc1O | inactive and 21.3 µM (active) | –
